Source: PubChem (several laboratories)
AHR act – AHR activators, primary screen, cell-based, luminescence, luciferase reporter, human; Aryl hydrocarbon receptor (Homo sapiens), P35869; AHR-responsive luciferase reporter cells; activation, % at 5 µM; hit rate 2.5% among 320,000; AID 2796, 2010; in the data active = activation above about 47%;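 also: 0% = vehicle wells and 100% = reference agonist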
Bfl-1 A1 inh – caspase 3/7 activation in MEF A1-2A-BIM cells, primary screen, A1 inhibitor project, cell-based, luminescence, HTS; Caspase-Glo 3/7 luminescence, 3 h; percent of clofoctol response, vehicle zero; caspase activation, % (concentration not given with the values); hit rate 0.066% among 330,000; AID 2462, 2010;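 active = over half of replicate activation scores above 10%, or exactly half above 10 with the replicate mean above 10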
VLA-4 inh – inhibition in human VLA-4 binding assay, primary screen, VLA-4 allosteric modulator project, MLPCN library, flow cytometry, VLA-4 expressing cells; ligand binding flow cytometry; Integrin alpha-4 (Homo sapiens), P13612; inhibition, % (about 7 µM as worked out from the volumes in the protocol); AID 2557, 2010; hit rate 0.2% among 330,000; in the data active = inhibition above about 50%
ALR H2O2 inh – inhibitors of human ALR sulfhydryl oxidase, primary screen, biochemical, H2O2 detection, HRP-luminol luminescence, single point | purified ALR, DTT oxidation | inhibition, % (concentration not given with the values) | hit rate 3.8% among 290,000 | AID 485317, 2010;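 active = mean replicate inhibition above about 79%, with every replicate also reaching it, limit read from the data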
SUMO Mot1 rescue – yeast Mot1-301 growth rescue at high temperature, primary screen, SUMOylation pathway inhibitor project, S. cerevisiae, ATP luminescence, 38.5C; growth rescue, % at 18.8 µM; S. cerevisiae Mot1-301 growth rescue; percent above DMSO median, 100 means doubled; hit rate 1% among 320,000;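 active = every valid replicate shows activation above 250% relative to neutral control wells; inactive = the rest, any valid replicate at or below 250%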;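 also: OY570 slx delta 5 strain wells were the positive control but not used for scaling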
Efflux pump mplx – inhibitors of Candida efflux pumps in yeast, primary screen, S. cerevisiae, Nile Red, multiplex. S. cerevisiae Candida pump triplex. AID 485275, 2010. hit rate 0.44% among 330,000. inhibition, % at 10 µM;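 active = plate passing quality check with inhibition over a set limit, or well fluorescence over plate mean plus 4 SD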;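 also: Nile Red retained in pooled yeast measured as flow cytometry median fluorescence; 0% = buffer negative control and 100% = Enniatin B positive control; higher means more Nile Red kept so more efflux inhibition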
Cmpd fluor yeast – compound fluorescence in yeast efflux pump counter-screen; shares compounds with Efflux pump mplx; S. cerevisiae AD/pABC3, flow cytometry; fluorescence ratio to DMSO, % at 10 µM; hit rate 4% among 1,700; AID 588517;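 active = fluorescence ratio to DMSO above its plate's cutoff, the plate mean ratio plus 5 SD, cut at about 210% in these data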;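 also: unstained yeast with no Nile Red so the signal is compound autofluorescence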
Mdr1 pump inh – inhibitors of Candida albicans Mdr1 efflux, confirmation, flow cytometry, singleplex, Cherry Pick1 set; shares compounds with Efflux pump mplx; S. cerevisiae AD/CaMDR1, Nile Red efflux; inhibition, % at 10 µM; hit rate 1% among 1,700; in the data active = inhibition above about 26%;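 also: 0% = DMSO vehicle and 100% = reference inhibitor; higher means more Nile Red retained so more efflux inhibition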
CaCdr2 efflux inh – inhibitors of Candida albicans Cdr2 efflux pump, confirmation, S. cerevisiae AD/CaCDR2, flow cytometry, cherry pick 1, singleplex. shares compounds with Efflux pump mplx. Nile Red retention. Nile Red retention ratio vs DMSO, % at 10 µM. hit rate 4% among 1,700; in the data active = Nile Red retention ratio vs DMSO above about 190%;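 also: higher ratio means more blocking of Cdr2 efflux of the dye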
Cdr1 pump inh – inhibitors of Candida albicans Cdr1 efflux pump, confirmation, S. cerevisiae AD/CaCDR1, flow cytometry, cherry pick 1, singleplex. hit rate 1% among 1,700. shares compounds with Efflux pump mplx. Nile Red efflux. inhibition, % at 10 µM;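 active = inhibition above the screen-wide mean plus twice its standard deviation, cut at about 32% in these data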
An asterisk follows results filed as active; i = inactive; . = not tested or not shown. A selection: hits, their analogues and other compounds. The true share with any hit is near 7.2%.

SMILES	AHR act	Bfl-1 A1 inh	VLA-4 inh	ALR H2O2 inh	SUMO Mot1 rescue	Efflux pump mplx	Cmpd fluor yeast	Mdr1 pump inh	CaCdr2 efflux inh	Cdr1 pump inh
NS(=O)(=O)c1ccc(N/N=C/c2ccc(O)cc2O)c([N+](=O)[O-])c1	-4.3	-0.5	21.9	21.4	-1.5	-0.1	.	.	.	.
Cc1noc(C)c1C(=O)N1CCC2(CC1)Oc1ccc(F)cc1C(=O)C21CC(c2ccc(Cl)cc2)=NO1 (centres undefined)	-1.0	-0.8	-10.2	-2.2	-22.2	6.4*	99.8	0.0	97.7	0.0
COC(=O)C1=C(C)N=c2s/c(=C/c3ccoc3)c(=O)n2C1c1ccccc1 (centres undefined)	-3.9	0.0	-427.4	-10.0	-28.1	0.5*	140.0	0.4	120.5	0.1
COc1ccc(N2CCN(C3CCCN(Cc4ccc(F)c(F)c4)C3)CC2)cc1 (centres undefined)	1.5	0.5	1.4	40.9	13.0	0.0	.	.	.	.
COc1cc(OC)cc(C(=O)N2CCC(C(=O)NCCc3ccccc3)CC2)c1	2.4	0.8	5.4	5.0	4.7	0.3	.	.	.	.
O=C(COC(=O)Cc1ccccc1[N+](=O)[O-])NNC(=O)c1ccc([N+](=O)[O-])cc1	0.3	0.2	8.1	-17.6	-2.2	0.1	.	.	.	.
COc1ccc(OC)c2sc(N3CCCCC3)nc12	43.4	0.6	15.2	29.3	0.4	1.1*	103.4	-0.3	95.1	0.1
COc1cccc(C2CC(c3ccccc3)=NN2S(=O)(=O)c2ccc(C)cc2)c1OC (centres undefined)	3.7	0.3	i	0.1	-8.6	1.4*	105.0	-0.2	122.6	0.2
O=C(c1cc2c(s1)CCCC2)N1CCN(S(=O)(=O)c2ccccc2C(F)(F)F)CC1	12.1	-0.2	10.8	-5.9	182.4	6.7*	108.3	-0.3	105.7	0.1
O=C(CSc1ccc(S(=O)(=O)N2CCCCC2)cn1)Nc1ccccc1Br	2.0	0.7	-6.5	-15.9	-12.7	-0.4	.	.	.	.
NC(=O)c1cc(-c2ccccc2)nc2ccc(Br)cc12	-6.6	-0.1	-4.9	-7.6	19.4	0.5	90.8	-0.1	97.5	-0.2
Cc1ccc(CC(=O)N2CCN(C(=O)c3ccco3)CC2)cc1	-4.5	0.4	0.6	-1.2	-4.0	0.4	.	.	.	.
CCN1/C(=C2/SC(=S)N(NC(C)=O)C2=O)Sc2ccccc21	.	-3.7	-0.3	2.7	68.6	0.8*	99.8	0.0	95.6	0.1
CC(C)C(O)(C#CCN1CCCCC1)C(C)C	1.8	0.5	33.9	-4.5	18.3	13.8*	111.2	-0.3	106.3	0.0
CCN1CCN(CC(=O)Nc2cc(C(F)(F)F)ccc2OCCOC)CC1	2.8	-0.2	-6.9	.	-13.9	1.3*	104.5	-0.5	107.2	-0.1
NC1=NC[C@H](Cc2ccc(O)cc2)N1CC1CCCCC1	-0.4	0.9	11.5	89.6*	5.9	-0.1	101.4	0.1	95.6	-0.1
Cc1cccc(CC2S/C(=N/c3cccc(C)n3)NC2=O)c1 (centres undefined)	16.7	-0.1	-11.3	-8.6	-15.9	0.0	.	.	.	.
O=C(NOCc1ccccc1)c1coc(-c2ccccc2)n1	.	.	.	.	.	1.4*	92.1	0.0	96.3	0.0
